HCMV inh: qHTS Assay for inhibitors of the human cytomegalovirus (HCMV) | 410,000 compounds, 4.5% hits | HFF cells, HCMV-luciferase reporter, 72 h; active compounds read low | AID 1259415, 2018 | activity change, negative = inhibition, % at 57.5 µM; in the data active means activity change below about -60%; inconclusive means no clear call, values can overlap the other calls; inactive means above about -39%
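Two-dose cell screen: HFF monolayers treated with compounds and infected with luciferase-expressing HCMV at 1 PFU/cell, 72 h at 37C, then lysed for luciferase measurement.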
Pf growth 96h: Primary qHTS for delayed death inhibitors of the malarial parasite plastid, 96 hour incubation. Potency, µM (series often up to 28.7 µM), for inactives: at the highest dose activity change, negative = inhibition, hits mostly inhibitors. 320,000 compounds, 6.9% hits. P. falciparum luciferase reporter growth, 96 h. AID 504834, 2011; further: potency means the concentration at half of the fitted maximal effect
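Parasite growth measured via integrated firefly luciferase reporter in P. falciparum. Infected erythrocytes at 2% hematocrit, 0.05% parasitemia final were treated 96 hours at 37 C under 5% CO2, and luminescence was read.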
Sm TGR inh: qHTS Assay for the Inhibitors of Schistosoma Mansoni Peroxiredoxins | Schistosoma mansoni thioredoxin glutathione reductase (TGR), Q962Y6 | purified TGR, DTNB reduction, TNB absorbance 405 nm | Potency, µM (top dose mostly 114 µM), inactives show at the top dose activity change, negative = inhibition, hits mostly inhibitors | 360,000 compounds, 3% hits; further: potency means the concentration at half of the fitted maximal effect; nearly all actives have a fitted effect of over 60% in size
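Kinetic colorimetric format: TGR-catalysed, NADPH-driven DTNB reduction monitored via TNB absorbance. Enzyme dispensed at 20 nM; compound exposure 15 min at room temperature before reaction start.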
Pf growth 48h: Primary qHTS for delayed death inhibitors of the malarial parasite plastid, 48 hour incubation; P. falciparum luciferase growth in erythrocytes, 48 h; Potency, µM (series often up to 28.7 µM), for the others: top-dose activity change, negative = inhibition, hits mostly inhibitors; 310,000 compounds, 5.9% hits; further: potency means the concentration at half of the fitted maximal effect
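First compound was added to culture medium, then infected red cells at 0.1% parasitemia and 2% hematocrit (final). After incubation at 37 C under 5% CO2, luciferase detection reagent was dispensed and light output recorded.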
Giardia FBPA inh: qHTS Assay for Inhibitors of Fructose-1,6-bisphosphate Aldolase from Giardia Lamblia; AID 2451, 2010; purified Giardia FBPA; Potency, µM (series often up to 59.6 µM), inactives show at the top dose activity, negative = inhibition, most hits filed as inhibitors; 290,000 compounds, 0.71% hits; further: potency means the concentration at half of the fitted maximal effect; nearly all actives have a fitted effect of over 55% in size
Target sequence (A8B2U2 whole entry, looked up): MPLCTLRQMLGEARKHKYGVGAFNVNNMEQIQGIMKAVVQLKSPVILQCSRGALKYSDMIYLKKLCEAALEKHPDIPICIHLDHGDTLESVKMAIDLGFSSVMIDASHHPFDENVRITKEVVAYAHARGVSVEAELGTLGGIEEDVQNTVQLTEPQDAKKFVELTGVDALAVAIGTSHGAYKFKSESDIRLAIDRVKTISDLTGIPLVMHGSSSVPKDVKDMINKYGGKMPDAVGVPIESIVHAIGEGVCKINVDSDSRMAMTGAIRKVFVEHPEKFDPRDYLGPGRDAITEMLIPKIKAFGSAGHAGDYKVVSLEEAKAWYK
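40 nM FBPA preincubated 10 min at RT with compound (up to 57.5 uM final), then substrate plus GAPDH/TPI/NAD/arsenate coupling and diaphorase/resazurin added. Fluorescence read after 20 min at RT, 525/598 nm.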
Starred values were filed as active, the others as inactive; u = inconclusive; x = no result shown; [ ] = another dose, or the depositor's remark. Only some compounds are listed: those with a hit (about 14% of all), similar ones and a draw of the others. Unless noted, the call rests on the fitted dose curve; in most records, active means well fitted curve in the direction sought with a large enough effect; inconclusive means small, poorly fitted or top-dose-only effect, or another doubt; inactive means no such curve, though single readings can be large; an effect the other way counts as inactive or inconclusive. On the % scale 0 is the no-effect control and ±100 the full control effect.

SMILES | HCMV inh | Pf growth 96h | Sm TGR inh | Pf growth 48h | Giardia FBPA inh
Cc1[nH]nc2nc(SCC(=O)NC3CCCCC3)n(-c3ccc(Br)cc3)c(=N)c12 | -89* | 13µM* | -11% | -13% | 15%
CCOc1ccc(S(=O)(=O)N2CCN(C(=O)CN3C(=O)NC(C)(C)C3=O)CC2)cc1 | -7 | -27% | 2% | -7% | x
O=C(OCC(=O)N1CCCc2ccccc21)c1ccccc1NCCO | -7 | 7% | 6% | u | x
Cc1cc(Cl)ccc1NC(=O)COC(=O)c1c(C)noc1C | -28 | -11% | -5% | -9% | x
Cc1ccc(NC(=S)Nc2ccc3cn[nH]c3c2)cc1 | -26 | 56% | -14% | 12% | -27%
COc1ccc(C)cc1NC(=O)C(c1ccccc1)N1CCN(CC(=O)N2CCOCC2)CC1 (centres undefined) | 6 | u | 2% | 9.3µM* | x
CCCCn1c(O)c(/C(CC)=N/N2CCCCC2c2cccnc2)c(=O)[nH]c1=S (centres undefined) | -63* | 2.9µM* | -1% | 9.3µM* | -14%
COc1ccc(CCNC(=O)CS(=O)(=O)c2cn(CC(=O)N3CCOCC3)c3ccccc23)cc1OC | -13 | 12% | 25µM* | 4% | u
C/C(=N\Nc1nc2ccccc2[nH]1)c1ccc2c(c1)OCO2 | 7 | u | 10% | u | -10%
Cc1cccc(NC(=O)C2(C)CC3c4ccccc4C2c2ccccc23)c1C (centres undefined) | u | u | -8% | 10% | 8%
CS(=O)(=O)c1ccc2nc(NC(=O)Nc3ccc(Cl)cc3)sc2c1 | -26 | 1.2µM* | 3% | u | 2%
Cc1sc2ncnc(Sc3nnnn3-c3ccccc3)c2c1C | -71* | 35% | u | 4.7µM* | 2%
CCCn1c(C)cc(C(=O)CSc2nc3nc(C)cc(C)n3n2)c1C | -21 | 9.3µM* | -18% | u | -1%
c1ccc(SCc2cn(C[C@H]3CC[C@@H]([C@@H]4CC[C@H](Cn5cc(CSc6ccccc6)nn5)O4)O3)nn2)cc1 | -24 | 15µM* | 0% | -15% | 1%
O=C(CC1C[C@H](C(=O)N2CCOCC2)[C@@]2(CCC3CCCC3)c3[nH]c4ccccc4c3CCN2C1=O)NCCC1=CCCCC1 (some centres undefined) | -22 | x | x | x | x
Cc1nnc(SCC(=O)Nc2cccc(S(=O)(=O)NC3=NCCCCC3)c2)n1Cc1ccccc1 | -11 | -19% | 0% | -17% | 5%
N=c1c(C(=O)NC2CCCC2)cc2c(=O)n3ccccc3nc2n1Cc1ccccc1 | 0 | u | 0% | u | -1%
C#CCOCCOCCOCCNc1nc(N2CCN(C(=O)CCCCCCCCCCNC(=O)[C@@H]([C@H](C)O)n3cc(C)nn3)CC2)nc(N2CCN(C(=O)CCCCCCCCCCNC(=O)[C@@H]([C@H](C)O)n3cc(C)nn3)CC2)n1 | -74* | 0.074µM* | -30% | 0.1µM* | x
CCn1c(CN2CCN(c3ccc(Cl)cc3)CC2)nc2ccccc21 | -11 | u | -5% | 12µM* | -1%
CCN(CC)CCCN=C(C)c1c(O)n(C2CCCCC2)c(=O)[nH]c1=O | -35 | 6.6µM* | -24% | 4% | 0%
Cc1[nH]c2ccc(OCc3ccccc3)cc2c1CCN | 7 | u | 25% | -30% | -17%
O=S(=O)(CCN1C=CC(C(F)(F)F)=NCC1)c1ccc(F)cc1 | 31 | 4% | -1% | -2% | -1%
O=S(=O)(c1ccc(F)cc1)N1CC2CCCN2c2ccc(C(F)(F)F)cc21 (centres undefined) | -31 | u | 11% | u | -13%
COc1ccc(-c2noc(COc3ccc(Br)cc3C)n2)cc1OC | 13 | x | 8% | x | x
CC(C)N(C)Cc1nnnn1CC(=O)N(C)Cc1ccc(F)cc1 | 32 | u | 0% | -10% | 6%
SMILES | HCMV inh | Pf growth 96h | Sm TGR inh | Pf growth 48h | Giardia FBPA inh
CN(CC1CCOCC1)C(=O)CC1C(=O)NCCN1C/C=C/c1ccccc1 (centres undefined) | -20 | 4.7µM* | -11% | 6% | 0%
COc1cc2ccccc2cc1C(=O)Nc1ccc(N2CCN(C(=O)C(C)C)CC2)cc1 | -4 | 15µM* | -1% | 12µM* | x
CCNS(=O)(=O)c1cccc(C(=O)c2c(C)cc3ccccn23)c1 | -16 | -10% | -2% | -19% | -1%
O=C(Oc1ccc(C(=S)N2CCOCC2)cc1)c1ccc([N+](=O)[O-])cc1 | 6 | 1.5µM* | -4% | 13% | -8%
Cc1csc(-c2nc3ccccc3n2C(C(=O)Nc2c(C)cccc2C)C2CC2)c1 (centres undefined) | -11 | x | x | x | x
Nc1nc(Cl)cc(N2CCOCC2)n1 | 64 | u | 10% | 38% | 2%
COc1ccc2nc(N3CCN(C(=O)C4CC4)CC3)sc2c1 | 32 | x | 3% | x | x
COCCCn1c(SCC(=O)N2CCc3ccccc32)nnc1-c1ccco1 | -17 | 12µM* | -22% | -6% | -3%
Nc1ccc(S(=O)(=O)Nc2nccc(/C=C/c3cccc(Br)c3)n2)cc1 | -73* | -3% | -4% | -2% | 0%
Cc1cccc(-c2nc3ccccc3c(=O)n2NC(=O)c2cccs2)c1 | -32 | 62% | -5% | 9% | 10%
COc1ccc(-c2ccc3c(c2)C2CC3CCN2C(=O)OCc2ccccc2)cc1 (centres undefined) | -20 | x | x | x | x
Fc1cccc(CSc2ccc3nnc(-c4ccccn4)n3n2)c1 | -29 | 1.9µM* | 4% | u | 4%
CC(C)(C)OC(=O)N1C[C@@]23C[C@H](c4cccc(F)c4)[C@@H](C[C@@H]2S1(=O)=O)O3 | 5 | x | x | x | x
Cc1cc([N+](=O)[O-])ccc1NC(=O)C(C)NC1CCCCC1 (centres undefined) | -21 | u | -4% | 1% | 3%
COc1ccccc1C(=O)Nc1c(C(=O)N2CCN(C)CC2)oc2ccccc12 | -26 | -2% | 73% | u | x
CCCCCC(=O)N1C[C@H](n2cc(COC(=O)c3ccccc3)nn2)[C@@H](O)C[C@@H]1c1ccc(OC)cc1 | 23 | x | x | x | x
CC1(C)C=C(c2ccc(O)cc2)CC(C)(C)N1 | 25 | 13µM* | 1% | 4% | -1%
CC(C)Oc1ccc(Nc2cc3c(cn2)cc(-c2cccc(C(F)(F)F)c2)n3C)cc1 | -5 | x | x | x | x
COCCCN(C(=O)CCSc1ccc(F)cc1)c1c(N)n(Cc2ccccc2)c(=O)[nH]c1=O | -33 | u | -4% | 12µM* | x
COCCN(CC(=O)Nc1cccc(C)c1C)C(=O)c1cc(S(=O)(=O)N2CCCC2)ccc1C | -4 | u | -1% | -17% | x
CCOC(=O)c1cc(NC(=O)c2ccccc2)c(=O)n2c1oc1ccccc12 | -71* | -32% | 11% | 13% | -9%
O=C(Cn1c(=S)[nH]c2ccccc2c1=O)N1CCC2(CC1)OCCO2 | -5 | 40% | 3% | 9% | -9%
COc1ccc2sc(/C=C/c3ccccc3O)[n+](C)c2c1 | -8 | -2% | -9% | 3% | -1%
